The panel holds about 83,000 compounds, 20% with a hit somewhere; the sample as a whole holds those more often.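 Treatment: one concentration, 48 hours, 96-well format. Scoring: percent growth, with anything below 10 considered active.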 Calls of active or inactive are those of the source.
tested on: NCI-H322M lung; assay: NCI-60 one-dose screen, 48 h (100 = growth as untreated, 0 = no growth, -100 = all killed); details: 10 µM unless noted

| Compound | growth |
| --- | --- |
| CN(C)CCC(=O)C1CC1 | 98.4% (inactive) |
| COc1cc(/C=C2\C(=O)N(CCCOc3cc(O)c4c(=O)cc(-c5ccccc5)oc4c3)c3ccccc32)cc(OC)c1O | 89.9% (inactive) |
| Cc1c2ccccc2nc2cc3c(cc12)[C@H]1CC[C@]2(C)C(=O)CC[C@H]2[C@@H]1CC3 | 98.5% (inactive) |
| COc1ccc(C(=O)/C=C/c2ccccc2)cc1S(N)(=O)=O | 71.4% (inactive) |
| Cc1ccc(OCCOCCOCCOc2ccc(C)n(O)c2=S)c(=S)n1O | 40.6% (inactive) |
| S=c1ccnc[nH]1 | 114% (inactive) |
| O=C(Oc1ccc2c(c1)sc1nc(-c3ccccc3)[nH]c(=O)c12)C(F)(F)F | 56.3% (inactive) |
| Cc1cccc(-c2nc(C(C)C)sc2-c2ccnc(NCCCNS(=O)(=O)c3ccc(Cl)cc3)c2)c1 | 95.1% (inactive) |
| CN(C)CCC(CCN(C)C)(C(=O)O)c1ccccc1 | 103% (inactive) |
| CC1=C2[C@@H](CC1)[C@]1(C)O[C@@](C3CCNCC3)(C[C@H]1OC(=O)CO)[C@H]2OC(=O)/C=C/c1ccccc1 | 105% (inactive) |
| COc1ccc2c(O)c(/C=C3\N=Nc4ncccc43)oc2c1C[C@@H]1CCNC[C@H]1F | 3.89% (active) |
| CC1(C)CC[C@]2(CO)CC[C@]3(C)[C@](O)([C@H](O)C[C@@H]4[C@@]5(C)CCCNC(C)(C)[C@@H]5CC[C@]43C)[C@@H]2C1 | 103% (inactive) |
| Cc1ccccc1N1CCN(C(=S)c2ccccc2)CC1 | 102% (inactive) |
| C1CCC(N2CN3c4nonc4N4CN(C5CCCCC5)CN5c6nonc6N(C2)C3C45)CC1 (stereo not drawn) | 95.6% (inactive) |
| COc1ccc(/C=N/Nc2c3ccccc3nc3ccccc23)cc1 | 101% (inactive) |
| Cc1nc2sc(C(=O)Nc3ccccn3)c(N)c2cc1C(C)O (stereo not drawn) | 83.1% (inactive) |
| COc1ccc(C/C(C)=C(\c2ccc(Cl)cc2)c2ccc(OCCCN(C)C)cc2)cc1 | 90.1% (inactive) |
| CC1(C)CC[C@]23CC[C@]4(C)[C@H](CC[C@@H]5[C@@]6(C)C/C(=C/O)C(=O)C(C)(C)[C@@H]6CC[C@]54C)[C@H]2[C@H]1OC3 | 105% (inactive) |
| Nc1ccc(Br)cc1C(F)(F)F | 119% (inactive) |
| Cc1oc(-c2ccc(Cl)cc2)nc1C1=NN(C(=O)c2ccncc2)C(c2ccccc2)C1 (stereo not drawn) | 93.7% (inactive) |

| Compound | growth |
| --- | --- |
| CCN(CC)CCOc1ccc(Nc2ncc3cc(-c4c(Cl)cccc4Cl)c(=O)n(CCOC)c3n2)cc1 | 17.5% (inactive) |
| COc1ccc(Oc2ccc(/C=C/C(=O)c3ccc(OC)c(OC)c3)cc2)cc1 | 86.7% (inactive) |
| C=CC(CC(c1ccccc1)(c1ccccc1)c1ccccc1)N(CC)CC (stereo not drawn) | 90% (inactive) |
| CC[C@@H](C(=O)[C@@H](C)[C@@H](O)[C@H](C)[C@@H]1O[C@@H]([C@@H](CC)C(=O)ONC(=O)c2ccccc2O)CC[C@@H]1C)C1O[C@]2(C=CC(=O)[C@]3(CC[C@@](C)([C@H]4CC[C@](O)(CC)[C@H](C)O4)O3)O2)[C@H](C)C[C@@H]1C (stereo partly drawn) | 70% (inactive) |
| C[C@H](c1nc2ccc(C#N)cc2[nH]1)[C@H]1CC[C@H]2[C@@H]3CCC4=CC(=O)CC[C@]4(C)[C@H]3CC[C@]12C | 94.4% (inactive) |
| COc1ccc2[nH]cc(-c3nonc3-c3c[nH]c4ccc(Br)cc34)c2c1 | 50.5% (inactive) |
| O=C(NCCN1CCOCC1)OCc1ccc2c(Cl)cc(Cl)c(O)c2n1 | 66.9% (inactive) |
| COc1cccc(-c2cn3nc(-c4cn(C)c5ccccc45)sc3n2)c1 | 96.9% (inactive) |
| NS(=O)(=O)c1ccc(C(=O)NN2C(=O)c3ccccc3C2=O)cc1 | 110% (inactive) |
| CC(C)=CC(=O)N[C@H]1CC[C@]2(C)C3CC[C@]4(C)C(C(C)N(C)C)=CCC4C3CCC2[C@H]1O (stereo partly drawn) | 57.5% (inactive) |
| CCCn1c(=S)sc2c(NNC(C)=O)nc(C)nc21 | 101% (inactive) |
| Cc1nc(N/N=C/c2cn(-c3ccccc3)nc2-c2cc3ccccc3oc2=O)sc1N=Nc1ccccc1 | 104% (inactive) |
| O=C(Nc1ncc(Cc2ccccc2)s1)c1sc2ccccc2c1Cl | 43.4% (inactive) |
| COc1cc(/C=C/C(=O)c2cc(OC)c(OC)c(OC)c2)ccc1Oc1nc2c(c(=O)n(C)c(=O)n2C)n1C | 0% (active) |
| NC(=O)c1ccccc1OCC(=O)Nc1ccc(Cl)c(Cl)c1 | 96.8% (inactive) |
| CCOC(=O)c1c(C)nc2ccccc2c1/C=C/c1ccc(F)cc1 | 94.7% (inactive) |
| Cc1cn(C)cn1 | 116% (inactive) |
| C#CCOc1ccc2nc(CCl)c(Cl)c(Nc3cccc(C(F)(F)F)c3)c2c1 | 98.1% (inactive) |
| Cc1ccc(NC(=O)c2cc3ccccc3cc2O)c(C)c1 | 94.4% (inactive) |

tested on: HOP-62 NSCLC; assay: as above; details: 10 µM unless noted

| Compound | growth |
| --- | --- |
| CN(C)CCC(=O)C1CC1 | 91.2% (inactive) |
| COc1cc(/C=C2\C(=O)N(CCCOc3cc(O)c4c(=O)cc(-c5ccccc5)oc4c3)c3ccccc32)cc(OC)c1O | 71.7% (inactive) |
| Cc1c2ccccc2nc2cc3c(cc12)[C@H]1CC[C@]2(C)C(=O)CC[C@H]2[C@@H]1CC3 | 105% (inactive) |
| COc1ccc(C(=O)/C=C/c2ccccc2)cc1S(N)(=O)=O | 86.9% (inactive) |
| Cc1ccc(OCCOCCOCCOc2ccc(C)n(O)c2=S)c(=S)n1O | 30.3% (inactive) |
| S=c1ccnc[nH]1 | 109% (inactive) |
| O=C(Oc1ccc2c(c1)sc1nc(-c3ccccc3)[nH]c(=O)c12)C(F)(F)F | 39.3% (inactive) |
| Cc1cccc(-c2nc(C(C)C)sc2-c2ccnc(NCCCNS(=O)(=O)c3ccc(Cl)cc3)c2)c1 | 91.6% (inactive) |
| CN(C)CCC(CCN(C)C)(C(=O)O)c1ccccc1 | 94% (inactive) |
| CC1=C2[C@@H](CC1)[C@]1(C)O[C@@](C3CCNCC3)(C[C@H]1OC(=O)CO)[C@H]2OC(=O)/C=C/c1ccccc1 | 94.5% (inactive) |
| COc1ccc2c(O)c(/C=C3\N=Nc4ncccc43)oc2c1C[C@@H]1CCNC[C@H]1F | -30.5% (active) |
| CC1(C)CC[C@]2(CO)CC[C@]3(C)[C@](O)([C@H](O)C[C@@H]4[C@@]5(C)CCCNC(C)(C)[C@@H]5CC[C@]43C)[C@@H]2C1 | 101% (inactive) |
| Cc1ccccc1N1CCN(C(=S)c2ccccc2)CC1 | 95.2% (inactive) |
| C1CCC(N2CN3c4nonc4N4CN(C5CCCCC5)CN5c6nonc6N(C2)C3C45)CC1 (stereo not drawn) | 97.2% (inactive) |
| COc1ccc(/C=N/Nc2c3ccccc3nc3ccccc23)cc1 | 98% (inactive) |
| Cc1nc2sc(C(=O)Nc3ccccn3)c(N)c2cc1C(C)O (stereo not drawn) | 63.9% (inactive) |
| COc1ccc(C/C(C)=C(\c2ccc(Cl)cc2)c2ccc(OCCCN(C)C)cc2)cc1 | 92.9% (inactive) |
| CC1(C)CC[C@]23CC[C@]4(C)[C@H](CC[C@@H]5[C@@]6(C)C/C(=C/O)C(=O)C(C)(C)[C@@H]6CC[C@]54C)[C@H]2[C@H]1OC3 | 102% (inactive) |
| Nc1ccc(Br)cc1C(F)(F)F | 102% (inactive) |
| Cc1oc(-c2ccc(Cl)cc2)nc1C1=NN(C(=O)c2ccncc2)C(c2ccccc2)C1 (stereo not drawn) | 107% (inactive) |

| Compound | growth |
| --- | --- |
| CCN(CC)CCOc1ccc(Nc2ncc3cc(-c4c(Cl)cccc4Cl)c(=O)n(CCOC)c3n2)cc1 | 6.51% (active) |
| COc1ccc(Oc2ccc(/C=C/C(=O)c3ccc(OC)c(OC)c3)cc2)cc1 | 118% (inactive) |
| C=CC(CC(c1ccccc1)(c1ccccc1)c1ccccc1)N(CC)CC (stereo not drawn) | 87.5% (inactive) |
| CC[C@@H](C(=O)[C@@H](C)[C@@H](O)[C@H](C)[C@@H]1O[C@@H]([C@@H](CC)C(=O)ONC(=O)c2ccccc2O)CC[C@@H]1C)C1O[C@]2(C=CC(=O)[C@]3(CC[C@@](C)([C@H]4CC[C@](O)(CC)[C@H](C)O4)O3)O2)[C@H](C)C[C@@H]1C (stereo partly drawn) | 58.3% (inactive) |
| C[C@H](c1nc2ccc(C#N)cc2[nH]1)[C@H]1CC[C@H]2[C@@H]3CCC4=CC(=O)CC[C@]4(C)[C@H]3CC[C@]12C | 101% (inactive) |
| COc1ccc2[nH]cc(-c3nonc3-c3c[nH]c4ccc(Br)cc34)c2c1 | 33.8% (inactive) |
| O=C(NCCN1CCOCC1)OCc1ccc2c(Cl)cc(Cl)c(O)c2n1 | 47.8% (inactive) |
| COc1cccc(-c2cn3nc(-c4cn(C)c5ccccc45)sc3n2)c1 | 96.5% (inactive) |
| NS(=O)(=O)c1ccc(C(=O)NN2C(=O)c3ccccc3C2=O)cc1 | 108% (inactive) |
| CC(C)=CC(=O)N[C@H]1CC[C@]2(C)C3CC[C@]4(C)C(C(C)N(C)C)=CCC4C3CCC2[C@H]1O (stereo partly drawn) | 66.6% (inactive) |
| CCCn1c(=S)sc2c(NNC(C)=O)nc(C)nc21 | 78.3% (inactive) |
| Cc1nc(N/N=C/c2cn(-c3ccccc3)nc2-c2cc3ccccc3oc2=O)sc1N=Nc1ccccc1 | 66% (inactive) |
| O=C(Nc1ncc(Cc2ccccc2)s1)c1sc2ccccc2c1Cl | 25% (inactive) |
| COc1cc(/C=C/C(=O)c2cc(OC)c(OC)c(OC)c2)ccc1Oc1nc2c(c(=O)n(C)c(=O)n2C)n1C | -40.8% (active) |
| NC(=O)c1ccccc1OCC(=O)Nc1ccc(Cl)c(Cl)c1 | 96.8% (inactive) |
| CCOC(=O)c1c(C)nc2ccccc2c1/C=C/c1ccc(F)cc1 | 80.9% (inactive) |
| Cc1cn(C)cn1 | 111% (inactive) |
| C#CCOc1ccc2nc(CCl)c(Cl)c(Nc3cccc(C(F)(F)F)c3)c2c1 | 93% (inactive) |
| Cc1ccc(NC(=O)c2cc3ccccc3cc2O)c(C)c1 | 89.3% (inactive) |
